Assay outcomes (PubChem BioAssay)
Only some compounds are listed: those with a hit (about 2.2% of all), similar ones and a draw of the others.
hiPSC survival: enhancers of single-cell hiPSC survival, primary screen, ATPlite luminescence; 100% = ROCK inhibitor wells, 0% = DMSO; survival enhancement, % at 20 µM; 360,000 compounds, 0.044% hits; AID 602274, 2012; in the data active = survival enhancement above about 18%;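 note: cells exposed to compounds for 16 hours before the ATP read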
Myeloid diff 2: induction of myeloid progenitor differentiation, primary screen, cell-based, flow cytometry, MLPCN library; ER-HoxA9 myeloid progenitors, lysozyme-GFP differentiation; calls only at 10 µM; 360,000 compounds, 1% hits;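 active = normalized GFP-positive differentiation at or above the plate's own cutoff, the solvent-only control mean plus 3 SD; inconclusive = no clear call, values can overlap the other calls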;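 note: cells exposed to compound for four days before flow analysis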
beta cell repl: inducers of MIN6 beta-cell proliferation, primary screen, ATP luminescence, uHTS. MIN6 cells proliferation, ATPlite luminescence, 48 h; cells starved in 0.2% serum; 100% = growth in 10% serum. proliferation, % at 10 µM. AID 2380, 2010. 330,000 compounds, 0.29% hits;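 active = compounds whose signal lies at least 3.5 SD above the mean of all wells on their plate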;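 note: 0% = DMSO-treated cells in low-serum medium and 100% = 10% serum control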
Cardio protect: cardioprotection against H2O2-induced cell death, primary screen, uHTS, H9c2 cells, ATPLite luminescence; H9c2 cardiomyocytes, H2O2 injury protection, 2 h; protection from H2O2 cell death, % at 20 µM; 360,000 compounds, 0.63% hits;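 active = compounds giving at least 50% protection of heart cells from peroxide-induced death in the single-dose screen, raw or plate-pattern-corrected value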;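 note: 0% = DMSO wells with peroxide and 100% = DMSO wells without peroxide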
ABCB6 inh MLPCN: ABCB6 transporter inhibitors, primary screen, K562-ABCB6 cells, flow cytometry, MLPCN library. ATP-binding cassette sub-family B member 6 (Homo sapiens), Q9NP58. K562-ABCB6 porphyrin accumulation, 1 h; stronger effect = lower value. fluorescence ratio to DMSO, % at 10 µM. 360,000 compounds, 0.19% hits. AID 602162, 2011;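 active = fluorescence ratio to DMSO below 75%, the collection mean minus 3 SD; inconclusive = too few cells collected in the well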;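 note: signal is porphyrin accumulated inside mitochondria; 100% equals median channel fluorescence of DMSO control wells; lower ratio means ABCB6 inhibition with less porphyrin fluorescence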
Target sequence (Q9NP58 whole entry, looked up): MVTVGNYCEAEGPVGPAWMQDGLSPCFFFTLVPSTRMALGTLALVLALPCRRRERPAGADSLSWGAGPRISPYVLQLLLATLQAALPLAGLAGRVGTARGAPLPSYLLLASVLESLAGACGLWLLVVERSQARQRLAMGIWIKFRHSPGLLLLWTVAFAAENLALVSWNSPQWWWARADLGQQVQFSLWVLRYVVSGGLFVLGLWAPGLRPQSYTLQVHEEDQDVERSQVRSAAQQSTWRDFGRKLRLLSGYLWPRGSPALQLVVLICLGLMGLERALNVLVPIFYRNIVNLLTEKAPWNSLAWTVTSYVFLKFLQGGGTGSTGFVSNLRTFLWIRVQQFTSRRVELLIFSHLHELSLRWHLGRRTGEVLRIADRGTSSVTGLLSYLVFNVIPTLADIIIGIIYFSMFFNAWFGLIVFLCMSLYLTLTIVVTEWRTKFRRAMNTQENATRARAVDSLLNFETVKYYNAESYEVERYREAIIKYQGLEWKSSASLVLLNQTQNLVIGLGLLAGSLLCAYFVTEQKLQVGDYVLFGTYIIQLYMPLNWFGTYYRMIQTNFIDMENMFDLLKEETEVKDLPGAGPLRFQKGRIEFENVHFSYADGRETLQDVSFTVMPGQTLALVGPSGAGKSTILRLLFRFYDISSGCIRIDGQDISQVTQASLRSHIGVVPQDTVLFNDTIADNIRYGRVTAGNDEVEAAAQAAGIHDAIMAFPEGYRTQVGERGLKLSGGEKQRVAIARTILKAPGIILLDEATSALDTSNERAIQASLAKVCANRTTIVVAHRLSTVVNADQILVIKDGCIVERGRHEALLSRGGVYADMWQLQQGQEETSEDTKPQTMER
Myeloid diff: inducers of myeloid progenitor differentiation, confirmation, cell-based, GFP/Mac1 flow cytometry, cherry pick 01; shares compounds with Myeloid diff 2; ER-HoxA9 myeloid progenitors, GFP/Mac1 double-positive flow; calls only; 2,300 compounds, 2% hits; AID 651706, 2012;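 active = share of green or green-and-red cells above 9 and 9% in run 1 or 4 and 3% in run 2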
GFP autofluor: counter-screen for myeloid differentiation promoters: compound fluorescence; shares compounds with Myeloid diff 2; ER-HoxA9 myeloid progenitors, no estrogen, GFP autofluorescence flow cytometry; vehicle wells 0%, positive control 100%; fluorescence response, % (no concentration beside the values); 2,300 compounds, 7.4% hits;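 active = over 5% cells positive for green fluorescent reporter, or over 2% positive for both it and APC stain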;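 note: range taken on the double positive population between DMSO and positive control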
Active calls of the source: *; i = inactive; ? = inconclusive; · = no result given; + = active, no number.

SMILES	hiPSC survival	Myeloid diff 2	beta cell repl	Cardio protect	ABCB6 inh MLPCN	Myeloid diff	GFP autofluor
CC(=O)C1=C(c2ccccc2)NC(=O)NC1c1ccc2c(c1)OCO2 (configuration not stated)	0	i	-2	0	98	·	·
O=C(CC1C(=O)NCCN1C(=O)Nc1ccccc1)Nc1cccc(C(F)(F)F)c1 (configuration not stated)	0	+	-5	-6	89	i	1
COc1ccc(-n2c(N)c(C(=O)NCc3ccco3)c3nc4ccccc4nc32)c(OC)c1	-3	+	-1	14	106	i	4
NNC(=O)c1ccc(COc2ccc(Br)cc2)o1	0	i	-2	0	94	i	0
Cc1sc2nc(CSCC(=O)Nc3ccc(C(F)(F)F)cc3)[nH]c(=O)c2c1C	-2	i	0	5	109	·	·
O=C(O)CN1C(=O)/C(=C\c2cccc(OCc3ccc(Cl)cc3Cl)c2)SC1=S	0	i	-4	4	101	·	·
Cc1ccc2cc(C#N)c(N3CCCC3)nc2c1C	-5	i	0	0	108	·	·
CCOC(=O)Cc1csc(NC(=O)c2sc3nc4cc(C)ccc4cc3c2N)n1	-1	i	-4	1	154	i	1
CC(C)NC(=O)COc1ccc2c(c1)C(=O)CC(C)(C)O2	0	i	1	-4	99	·	·
CCN(CC)S(=O)(=O)c1cccc(C(=O)Nc2ccc3c(c2)OCO3)c1	0	i	1	-7	92	i	0
Fc1ccccc1N1CCN(C2CCCN(Cc3ccccc3C(F)(F)F)C2)CC1 (configuration not stated)	0	+	-1	-7	99	i	0
CCOC(=O)c1c(NC(=O)c2nn(CC)cc2Br)c(C#N)cn1-c1ccccc1	0	+	-3	0	90	+	0
O=C(NCCc1ccco1)C(=O)NCC1CCCN1S(=O)(=O)c1ccccc1 (configuration not stated)	0	+	-5	19	89	i	0
COC(=O)C1C(=O)c2c([nH]c(C(=O)OCC3CCCO3)c2C)CC1C (configuration not stated)	-2	i	-4	-20	93	i	0
Cc1c(Br)c(C(N)=O)nn1C	-2	i	0	8	105	·	·
CCOc1ccccc1C(=O)Nn1c(C2CCC2)nc2ccccc2c1=O	-1	+	0	22	94	i	0
CC(=O)Nc1cc(-c2ccc(C(=O)N3CCOCC3)cc2)cn2c(-c3ccccc3)cnc12	1	i	·	5	101	·	·
CCn1c(SCC(N)=O)nc2cc(S(=O)(=O)N3CCOCC3)ccc21	-1	i	0	-2	97	·	·
Cc1ccc(CNc2nc(NCC3CC3)nc3ccsc23)c(C)c1	3	+	·	-28	97	i	0
CCn1ncc(C2=NOC(C(=O)Nc3cc(OC)c(Cl)cc3OC)C2)c1C (configuration not stated)	-1	i	1	-8	100	i	0
CN1CCN(S(=O)(=O)c2cccc(C(=O)Nc3ccccc3N3CCCCC3)c2)CC1	-1	i	-3	8	94	i	0
COc1cc(CNc2ccc3[nH]c(=O)[nH]c3c2)ccc1OCc1ccc(F)cc1	-1	i	-2	-6	97	i	0
O=C(c1ccc(Cl)c(S(=O)(=O)N2CCCC2)c1)N1CCCCC1	0	i	1	-1	95	·	·
COc1cccc(NC(=O)Nc2ccc(Cc3ccncc3)cc2)c1	-2	+	-1	-6	99	i	1
CC1CCN(S(=O)(=O)c2ccc(C(C)C)cc2)CC1	-1	+	-2	-10	94	i	41*
SMILES	hiPSC survival	Myeloid diff 2	beta cell repl	Cardio protect	ABCB6 inh MLPCN	Myeloid diff	GFP autofluor
Cc1ccc(S(=O)(=O)c2nc(S(C)(=O)=O)sc2N2CCOCC2)cc1	0	i	9	-2	98	i	0
Cc1nn(CC(=O)OC(C)C(=O)Nc2ccccc2[N+](=O)[O-])c(C)c1[N+](=O)[O-] (configuration not stated)	3	i	0	4	78	·	·
CCOCCCNC(=O)C1(O)c2ccccc2NC(=O)N1c1ccc(Cl)c(Cl)c1 (configuration not stated)	0	i	-1	-3	101	·	·
COc1cc(OC)c(N(C)S(=O)(=O)c2cccc(C(=O)Nc3nnc(C4CC4)s3)c2)cc1Cl	0	i	-3	6	94	·	·
COc1ccc2nc(NC(=O)c3ccc([N+](=O)[O-])o3)sc2c1	0	i	-5	-17	103	i	1
CCn1c(CNC(=O)c2cccc(C)c2)nnc1SCC(=O)NC1=NCCS1	-1	i	7	1	97	·	·
CCOC(=O)c1c(NC(=O)CNCCOC)sc2c1CCCC2	1	i	-1	-4	100	i	0
COc1ccc2nc(C)cc(SCC(=O)NNC(=O)COc3ccc(C)cc3)c2c1	-1	i	-3	-13	91	i	0
CC1CCC(NC(=O)CC(C)(C)Cc2nc3ccccc3c(=O)[nH]2)CC1 (configuration not stated)	-1	i	-3	10	91	i	1
C=CCc1ccccc1OCCNCCCOC	-1	i	-2	-2	101	·	·
Cc1nc(SCC(=O)NCc2ccco2)c2c(C)c(C)sc2n1	6	i	2	13	97	·	·
COc1ccc(C(C)(O)c2nc(-c3ccc(F)cc3OC)cs2)cc1 (configuration not stated)	3	i	·	-11	102	i	0
N#C/C(=C/c1ccc(-c2ccc([N+](=O)[O-])cc2)o1)c1nnc(N2CCOCC2)n1-c1ccccc1	-1	+	·	27	207	i	4
O=c1cc(-c2ccccc2)oc2cc(O)ccc12	-3	i	·	-7	97	·	·
Cc1cc(-c2cccs2)c2c(n1)sc1c(=O)[nH]c(=O)[nH]c12	4	i	3	-3	97	i	36*
CCc1ccc(CN2CCC(n3nccc3NC(=O)c3cccc(F)c3)CC2)cc1	0	+	-2	-9	93	i	0
CC(=O)Oc1ccc(/C=C2/SC(=S)N(Cc3ccccc3)C2=O)cc1	0	+	-7	-15	138	i	38*
COc1ccc2c(c1OC)CN1CCc3cc4c(cc3[C@@H]1[C@@H]2O)OCO4	-1	+	-2	-6	103	i	3
COc1ccc(/C(C)=N/NC(=O)CNC(=O)/C=C/c2ccccc2OC)cc1	0	i	-3	-2	101	·	·
